Laboratory results taken from ChEMBL document CHEMBL2218924, “A broad activity screen in support of a chemogenomic map for kinase signalling research and drug discovery” (Biochem J, 2013).

Key:
[1] = target: Tyrosine-protein kinase SYK (Homo sapiens) (UniProt P43405); conditions: at 10 µM
[2] = target: T1, Mitogen-activated protein kinase kinase kinase 7 (Homo sapiens) (UniProt O43318); conditions: at 1 µM
T1 sequence (whole entry): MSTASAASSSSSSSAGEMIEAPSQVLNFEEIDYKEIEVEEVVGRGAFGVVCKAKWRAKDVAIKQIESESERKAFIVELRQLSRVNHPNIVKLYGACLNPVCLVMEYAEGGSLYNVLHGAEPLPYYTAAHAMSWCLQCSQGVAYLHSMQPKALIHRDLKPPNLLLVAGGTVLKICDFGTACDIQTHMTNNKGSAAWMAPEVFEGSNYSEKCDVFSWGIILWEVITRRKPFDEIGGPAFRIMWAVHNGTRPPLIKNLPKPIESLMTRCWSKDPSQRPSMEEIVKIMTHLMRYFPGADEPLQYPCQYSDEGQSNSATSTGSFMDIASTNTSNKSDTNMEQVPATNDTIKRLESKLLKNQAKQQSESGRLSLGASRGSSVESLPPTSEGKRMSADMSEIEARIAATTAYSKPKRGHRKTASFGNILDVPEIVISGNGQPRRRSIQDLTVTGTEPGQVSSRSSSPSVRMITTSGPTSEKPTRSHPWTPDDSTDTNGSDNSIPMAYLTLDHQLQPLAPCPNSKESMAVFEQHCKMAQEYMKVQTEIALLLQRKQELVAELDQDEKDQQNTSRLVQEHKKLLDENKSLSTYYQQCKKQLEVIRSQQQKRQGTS

[3] = target: T1, Mitogen-activated protein kinase kinase kinase 7 (Homo sapiens); conditions: at 10 µM
[4] = target: T2, Serine/threonine-protein kinase TAO1 (Homo sapiens) (UniProt Q7L7X3); conditions: at 1 µM
T2 sequence (whole entry): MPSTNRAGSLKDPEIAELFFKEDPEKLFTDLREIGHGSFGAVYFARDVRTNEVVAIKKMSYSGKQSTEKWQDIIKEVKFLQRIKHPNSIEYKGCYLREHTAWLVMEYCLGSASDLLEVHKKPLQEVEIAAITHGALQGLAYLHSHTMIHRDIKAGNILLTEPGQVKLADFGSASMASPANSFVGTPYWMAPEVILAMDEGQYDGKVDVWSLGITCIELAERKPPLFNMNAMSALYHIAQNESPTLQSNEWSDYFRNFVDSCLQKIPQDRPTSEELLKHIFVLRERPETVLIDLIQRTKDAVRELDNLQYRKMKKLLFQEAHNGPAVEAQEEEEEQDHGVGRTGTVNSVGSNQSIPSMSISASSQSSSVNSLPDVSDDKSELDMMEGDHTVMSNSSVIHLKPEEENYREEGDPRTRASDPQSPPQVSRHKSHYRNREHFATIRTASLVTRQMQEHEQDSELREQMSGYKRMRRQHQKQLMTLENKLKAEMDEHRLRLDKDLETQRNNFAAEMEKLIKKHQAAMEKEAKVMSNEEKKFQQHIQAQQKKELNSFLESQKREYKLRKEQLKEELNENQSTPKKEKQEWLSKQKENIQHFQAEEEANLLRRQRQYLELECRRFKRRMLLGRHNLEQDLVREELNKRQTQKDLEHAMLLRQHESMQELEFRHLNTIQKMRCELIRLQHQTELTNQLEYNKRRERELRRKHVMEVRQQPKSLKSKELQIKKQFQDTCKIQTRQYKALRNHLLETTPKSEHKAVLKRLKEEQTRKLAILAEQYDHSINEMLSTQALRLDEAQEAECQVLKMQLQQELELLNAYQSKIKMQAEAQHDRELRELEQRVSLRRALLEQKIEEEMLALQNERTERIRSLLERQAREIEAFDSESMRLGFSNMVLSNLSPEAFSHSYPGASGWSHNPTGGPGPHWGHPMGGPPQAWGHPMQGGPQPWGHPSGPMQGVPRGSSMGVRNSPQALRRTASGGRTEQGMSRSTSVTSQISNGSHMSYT

[5] = target: T2, Serine/threonine-protein kinase TAO1 (Homo sapiens); conditions: at 10 µM
[6] = target: T3, Serine/threonine-protein kinase TAO2 (Homo sapiens) (UniProt Q9UL54); conditions: at 1 µM
T3 sequence (whole entry): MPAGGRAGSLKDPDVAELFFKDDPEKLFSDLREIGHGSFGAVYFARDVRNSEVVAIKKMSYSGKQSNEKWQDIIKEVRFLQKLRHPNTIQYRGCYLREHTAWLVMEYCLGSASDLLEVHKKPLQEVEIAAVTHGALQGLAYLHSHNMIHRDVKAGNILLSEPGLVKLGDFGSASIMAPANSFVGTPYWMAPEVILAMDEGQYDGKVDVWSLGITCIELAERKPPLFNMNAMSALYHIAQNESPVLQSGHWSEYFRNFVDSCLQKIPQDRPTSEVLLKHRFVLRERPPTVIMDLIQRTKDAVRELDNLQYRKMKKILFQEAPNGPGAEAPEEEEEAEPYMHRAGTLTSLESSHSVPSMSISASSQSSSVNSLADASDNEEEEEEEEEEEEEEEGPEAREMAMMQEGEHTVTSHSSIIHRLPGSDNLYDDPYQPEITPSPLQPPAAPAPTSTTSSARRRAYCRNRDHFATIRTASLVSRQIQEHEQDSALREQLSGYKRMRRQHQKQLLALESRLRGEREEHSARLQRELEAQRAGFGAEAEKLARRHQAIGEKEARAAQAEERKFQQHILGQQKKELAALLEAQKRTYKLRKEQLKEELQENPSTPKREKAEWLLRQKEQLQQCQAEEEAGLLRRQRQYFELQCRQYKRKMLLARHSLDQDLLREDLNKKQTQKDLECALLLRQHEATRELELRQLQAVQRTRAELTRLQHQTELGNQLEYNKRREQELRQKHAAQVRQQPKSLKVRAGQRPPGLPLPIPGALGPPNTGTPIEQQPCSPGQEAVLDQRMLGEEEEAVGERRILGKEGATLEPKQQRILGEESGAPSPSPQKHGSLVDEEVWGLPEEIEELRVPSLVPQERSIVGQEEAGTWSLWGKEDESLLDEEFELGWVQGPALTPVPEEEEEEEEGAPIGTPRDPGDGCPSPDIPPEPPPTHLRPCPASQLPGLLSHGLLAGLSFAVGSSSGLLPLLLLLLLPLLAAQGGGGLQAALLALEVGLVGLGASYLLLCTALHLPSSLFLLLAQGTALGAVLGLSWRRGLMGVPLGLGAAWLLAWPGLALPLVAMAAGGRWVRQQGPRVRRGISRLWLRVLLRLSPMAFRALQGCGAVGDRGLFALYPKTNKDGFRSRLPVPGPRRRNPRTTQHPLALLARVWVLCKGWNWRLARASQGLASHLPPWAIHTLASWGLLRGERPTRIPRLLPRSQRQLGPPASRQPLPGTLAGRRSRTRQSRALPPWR

[7] = target: T3, Serine/threonine-protein kinase TAO2 (Homo sapiens); conditions: at 10 µM
[8] = target: T4, Serine/threonine-protein kinase TAO3 (Homo sapiens) (UniProt Q9H2K8); conditions: at 1 µM
T4 sequence (whole entry): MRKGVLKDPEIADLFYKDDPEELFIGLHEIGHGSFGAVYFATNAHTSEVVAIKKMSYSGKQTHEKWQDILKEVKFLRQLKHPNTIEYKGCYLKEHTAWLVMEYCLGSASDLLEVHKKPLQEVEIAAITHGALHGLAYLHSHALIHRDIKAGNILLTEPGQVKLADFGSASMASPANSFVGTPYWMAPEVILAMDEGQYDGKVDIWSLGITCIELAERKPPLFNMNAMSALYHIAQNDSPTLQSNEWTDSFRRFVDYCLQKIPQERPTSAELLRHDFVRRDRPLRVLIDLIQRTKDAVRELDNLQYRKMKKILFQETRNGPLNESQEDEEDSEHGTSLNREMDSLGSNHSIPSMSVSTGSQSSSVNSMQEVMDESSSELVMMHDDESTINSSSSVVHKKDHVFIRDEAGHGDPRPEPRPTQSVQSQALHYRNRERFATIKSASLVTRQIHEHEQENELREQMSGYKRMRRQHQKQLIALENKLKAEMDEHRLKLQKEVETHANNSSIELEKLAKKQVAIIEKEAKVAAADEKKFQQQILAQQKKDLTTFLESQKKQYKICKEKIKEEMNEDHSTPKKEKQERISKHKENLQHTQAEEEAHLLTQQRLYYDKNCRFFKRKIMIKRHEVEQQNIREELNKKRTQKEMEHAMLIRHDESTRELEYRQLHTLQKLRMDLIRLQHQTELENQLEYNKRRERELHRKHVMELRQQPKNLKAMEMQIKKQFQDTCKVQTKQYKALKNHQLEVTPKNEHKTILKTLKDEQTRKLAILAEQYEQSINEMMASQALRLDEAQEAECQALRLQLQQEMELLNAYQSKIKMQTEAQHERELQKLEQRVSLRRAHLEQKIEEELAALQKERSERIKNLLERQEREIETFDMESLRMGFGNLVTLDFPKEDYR

[9] = target: T4, Serine/threonine-protein kinase TAO3 (Homo sapiens); conditions: at 10 µM
[10] = target: T5, Serine/threonine-protein kinase TBK1 (Homo sapiens) (UniProt Q9UHD2); conditions: at 1 µM
T5 sequence (whole entry): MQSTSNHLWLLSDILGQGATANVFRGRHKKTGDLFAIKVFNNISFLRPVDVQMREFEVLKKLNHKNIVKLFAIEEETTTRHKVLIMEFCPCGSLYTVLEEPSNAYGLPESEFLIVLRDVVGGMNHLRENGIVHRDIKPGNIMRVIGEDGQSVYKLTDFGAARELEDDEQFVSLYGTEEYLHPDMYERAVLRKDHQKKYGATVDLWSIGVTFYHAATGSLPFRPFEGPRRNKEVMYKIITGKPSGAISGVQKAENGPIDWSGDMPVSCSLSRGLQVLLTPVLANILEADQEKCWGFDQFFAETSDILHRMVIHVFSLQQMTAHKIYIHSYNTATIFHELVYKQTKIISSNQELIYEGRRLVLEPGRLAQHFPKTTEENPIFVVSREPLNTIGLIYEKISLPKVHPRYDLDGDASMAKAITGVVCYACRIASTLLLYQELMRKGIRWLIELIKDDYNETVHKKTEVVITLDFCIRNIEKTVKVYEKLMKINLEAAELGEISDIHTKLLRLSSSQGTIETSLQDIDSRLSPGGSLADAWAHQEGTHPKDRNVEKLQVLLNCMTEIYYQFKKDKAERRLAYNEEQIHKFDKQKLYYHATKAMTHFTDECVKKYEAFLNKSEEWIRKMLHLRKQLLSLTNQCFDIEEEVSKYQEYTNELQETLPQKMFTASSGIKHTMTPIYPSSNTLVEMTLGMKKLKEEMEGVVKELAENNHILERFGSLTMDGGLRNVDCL

C[C@@H](N)[C@H]1CC[C@H](C(=O)Nc2ccncc2)CC1
residual activity [1]: 102% | residual activity [2]: 109% | residual activity [3]: 113% | residual activity [4]: 93% | residual activity [5]: 78% | residual activity [6]: 112% | residual activity [7]: 109% | residual activity [8]: 105% | residual activity [9]: 103% | residual activity [10]: 107%

O=[N+]([O-])c1ccc(-c2nc(-c3ccc(F)cc3)c(-c3ccncc3)[nH]2)cc1
residual activity [1]: 107% | residual activity [2]: 104% | residual activity [3]: 91% | residual activity [4]: 97% | residual activity [5]: 91% | residual activity [6]: 109% | residual activity [7]: 103% | residual activity [8]: 98% | residual activity [9]: 96% | residual activity [10]: 87%

CO[C@@H]1[C@H](N(C)C(=O)c2ccccc2)C[C@H]2O[C@]1(C)n1c3ccccc3c3c4c(c5c6ccccc6n2c5c31)C(=O)NC4
residual activity [1]: 3% | residual activity [4]: 50% | residual activity [5]: 17% | residual activity [6]: 83% | residual activity [7]: 47% | residual activity [8]: 42% | residual activity [9]: 29% | residual activity [10]: 2%

c1ccc2c(-c3ccncc3)c[nH]c2c1
residual activity [1]: 92% | residual activity [2]: 85% | residual activity [3]: 85% | residual activity [4]: 100% | residual activity [5]: 66% | residual activity [7]: 85% | residual activity [8]: 98% | residual activity [9]: 72% | residual activity [10]: 65%

Oc1c2ccccc2c2c3c(cccc13)N=N2
residual activity [2]: 41% | residual activity [3]: 19% | residual activity [4]: 69% | residual activity [5]: 25% | residual activity [6]: 101% | residual activity [7]: 69% | residual activity [8]: 69% | residual activity [9]: 27% | residual activity [10]: 35%

Nc1cccc(-c2cc3c(Oc4cccc(O)c4)ncnc3[nH]2)c1
residual activity [1]: 3% | residual activity [2]: 48% | residual activity [3]: 8% | residual activity [4]: 82% | residual activity [5]: 39% | residual activity [6]: 78% | residual activity [7]: 26% | residual activity [8]: 84% | residual activity [9]: 37% | residual activity [10]: 70%

Cc1cc(Nc2nc(-c3ccccc3)nc3ccccc23)n[nH]1
residual activity [1]: 3% | residual activity [2]: 67% | residual activity [3]: 40% | residual activity [5]: 51% | residual activity [7]: 45% | residual activity [9]: 67% | residual activity [10]: 19%

CNc1cc2c(Nc3cccc(Br)c3)ncnc2cn1
residual activity [1]: 90% | residual activity [2]: 91% | residual activity [3]: 90% | residual activity [4]: 100% | residual activity [5]: 81% | residual activity [6]: 110% | residual activity [7]: 75% | residual activity [8]: 95% | residual activity [9]: 90% | residual activity [10]: 79%

Ic1cccc(CSc2nnc(-c3ccncc3)o2)c1
residual activity [1]: 96% | residual activity [3]: 82% | residual activity [4]: 63% | residual activity [5]: 47% | residual activity [6]: 88% | residual activity [7]: 85% | residual activity [8]: 93% | residual activity [9]: 89% | residual activity [10]: 15%
